Drawing on the supplement of paper PMC7866885, “A novel bicyclic 2,4-diaminopyrimidine inhibitor of Streptococcus suis dihydrofolate reductase” (PeerJ, 2021), this text covers percent growth for 58 molecules.

The subject of one assay is Streptococcus suis HE06. In words: percent growth relative to DMSO control; higher = less growth inhibition. The note with it: 10 µM; incubation time 18 h. As for the experimental part:
(§1)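 CLSI broth microdilution: 5x10^4 CFU of Streptococcus suis (strain P1/7 or HE06) incubated with 10 µM Pathogen Box compound in cation-adjusted Mueller Hinton broth, 37 °C, 5% CO2, 18 h. Growth read as OD600 and expressed as percent of the DMSO-treated control (100%); mean ± SD of three independent experiments.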

A further assay relates to Streptococcus suis P1/7. The assay is described as above. To be noted: 10 µM; incubation time 18 h. As for the experimental part:
as §1

Structures are written as SMILES. ± gives the standard deviation.

In the assay with Streptococcus suis HE06, `Cc1nc(-c2ccccn2)nc(N(C)CCc2ccccc2)c1Cl` displayed a percent growth of 9.53 ± 8.4%.
Still for that read-out and setting: as for `CC(=O)N(CCN(C(=O)c1ccc(F)cc1)c1ccccc1)c1ccccc1`, the figure is 86.6 ± 26%; as for `CNC(=O)CNc1nc(-c2ccccn2)nc2scc(-c3ccccc3)c12`, 87.1 ± 13%.
Same read-out and setting: as for `O=C(Nc1nc(-c2ccccn2)cs1)c1cncn1-c1ccccc1`, the figure is 13.4 ± 19%; as for `CCOc1ccc(OCC(=O)Nc2cc(C)cc(C)c2)cc1`, 96.3 ± 4.6%.
`Cn1ccnc1CNCCS(=O)(=O)c1cccc(Nc2ccc(-c3cccc(F)c3)cn2)c1` displayed a percent growth in the assay on Streptococcus suis HE06 of 91.4 ± 14%.
In the case of `COc1ccc(-c2nn(C(C)C)c3ncnc(N)c23)cc1OC`, in the assay on Streptococcus suis HE06, the percent growth was 112 ± 26%.
For `CO[C@@H](C(=O)N1Cc2[nH]nc(NC(=O)c3ccc(N4CCN(C)CC4)cc3)c2C1)c1ccccc1`, the percent growth in the assay with Streptococcus suis HE06 worked out at 82.9 ± 11%.
The molecule `CNc1snc(C)c1C(=O)NCCOc1ccc(OC)cc1` yielded a percent growth in the assay on Streptococcus suis HE06 of 102 ± 22%.
Molecule `O=C(NCc1ccco1)N1CCN(Cc2ccc(Cl)s2)CC1` registered a percent growth in the assay on Streptococcus suis HE06 of 97.2 ± 4.8%.
`CC[P](CC)(CC)=[Au][S][C@H]1O[C@@H](COC(C)=O)[C@H](OC(C)=O)[C@@H](OC(C)=O)[C@@H]1OC(C)=O`: the percent growth in the assay with Streptococcus suis HE06 was determined as 4.65 ± 3%.
`N=C(N)c1ccc(OCCCCCOc2ccc(C(=N)N)cc2)cc1` gave a percent growth in the assay with Streptococcus suis HE06 of 146 ± 200%.
The same measure, in the same setting: the same measure for `COC(=O)c1ccc(F)cc1NS(=O)(=O)c1cccc(-c2cnn(Cc3ccccc3)c2)c1`: 99.6 ± 8.2%.
Regarding `Cc1ccc(S(=O)(=O)N2CCN(C(=O)c3cc(-c4ccccc4)[nH]n3)CC2)cc1`, the percent growth in the assay with Streptococcus suis HE06 was determined as 118 ± 39%.
On the same count and under the same terms, as for `O=C(Nc1ccc(N2CCNCC2)cc1)c1ccn2ncc(-c3cccc(Cl)c3)c2n1`, the figure is 98.9 ± 27%.
`Cc1nc(-c2cccc(NCc3ccccc3)c2)[nH]c1C`: the percent growth in the assay with Streptococcus suis HE06 was 60.1 ± 36%.
Same read-out and setting: as for `CCCn1c(CNc2ccccc2O)nc2ccccc21`, the figure is 62.6 ± 7.6%.
The molecule `CNC(=O)c1cc(S(=O)(=O)N2CCN(c3ccccn3)CC2)cs1` showed a percent growth in the assay with Streptococcus suis HE06 of 79.7 ± 12%.
In the case of `Nc1nccc2ccc(Oc3ccncc3)cc12`, the percent growth with Streptococcus suis HE06 stood at 97.4 ± 7%.
`O=C(NC1CC1)c1ccc(N2CCOc3ccc(Cl)cc32)s1` registered a percent growth in the assay on Streptococcus suis HE06 of 73.8 ± 20%.
Consider `CC(C)(C)c1cc(C(=O)N2CCN(c3nccnc3C#N)CC2)n(Cc2ccccc2)n1`, for which the percent growth with Streptococcus suis HE06 came out at 93.1 ± 32%.
In the assay with Streptococcus suis HE06, `CNC(=O)c1nn(C)c2c1C(C)(C)Cc1cnc(Nc3ccc(N4CCN(C)CC4)cc3)nc1-2` returned a percent growth of 88.7 ± 21%.
`CC(C)(C)n1nc(-c2ccccc2)c2c(N)ncnc21` returned a percent growth with Streptococcus suis HE06 of 79.7 ± 12%.
`CNC(=O)C1Cc2c([nH]c3cc(Cl)ccc23)C2(CCN(CCc3ccccc3)CC2)N1` (stereo not given) displayed a percent growth with Streptococcus suis HE06 of 95.5 ± 23%.
In the case of `COc1ccc(Cl)cc1NC(=O)CN(C)C(=O)c1cnn(-c2ccccc2)n1`, in the assay with Streptococcus suis HE06, the percent growth was found to be 79.4 ± 7.2%.
Still for that read-out and setting: as for `COc1cc(C2=NCCN2)ccc1-c1cn(-c2cccc(C3=NCCN3)c2)nn1`, the figure is 82.9 ± 23%; as for `O=C(Nc1ccccc1)c1ccc(-c2cc3ccncc3cc2OC2CCNCC2)s1`, 85.8 ± 20%; as for `CN(C(=O)c1cc2c(-c3cncnc3)cccc2[nH]1)c1ccccc1`, 102 ± 29%.
For the molecule `CC1(C)Cc2c(c(N3CCOCC3)nc3snc(Br)c23)CO1`, in the assay with Streptococcus suis HE06, the percent growth was 94.1 ± 2%.
As for `O=C(Nc1ccc2c(c1)B(O)OC2)c1ccccc1C(F)(F)F`, the percent growth with Streptococcus suis HE06 came out at 88.2 ± 15%.
As to `COc1cncc(-c2cncc(N3CCN(c4ccncc4)CC3)n2)c1`, the percent growth in the assay on Streptococcus suis HE06 came to 87.2 ± 26%.
The molecule `CN1CCCN(C(c2ccccc2)c2ccc(Cl)cc2)CC1` (stereo not given) displayed a percent growth with Streptococcus suis HE06 of 91.9 ± 4.1%.
Molecule `CC[C@H](CO)NCCN[C@H](CC)CO` had a percent growth in the assay on Streptococcus suis HE06 of 88.7 ± 6.4%.
Turning to `CS(=O)(=O)N1CCC(Cn2nc(Cc3cccc4ccccc34)c3c(N)ncnc32)CC1`, in the assay on Streptococcus suis HE06, the percent growth amounted to 91.3 ± 29%.
`CNC1C(OC2C(OC3C(O)C(O)C(NC(=N)N)C(O)C3NC(=N)N)OC(C)C2(O)C=O)OC(CO)C(O)C1O` (stereo not given) returned a percent growth in the assay with Streptococcus suis HE06 of 99.9 ± 10%.
On the same count and under the same terms, as for `CC(C)C(Oc1cccc2ccccc12)C(=O)O` (stereo not given), the figure is 87 ± 4.3%.
In the assay with Streptococcus suis HE06, `CC1(COc2ccc(N3CCC(Oc4ccc(OC(F)(F)F)cc4)CC3)cc2)Cn2cc([N+](=O)[O-])nc2O1` (stereo not given) gave a percent growth of 91.7 ± 9.5%.
In the case of `c1ccc(Oc2ccc(-c3cc(N4CCNCC4)[nH]n3)cc2)cc1`, the percent growth with Streptococcus suis HE06 came out at 106 ± 35%.
For the molecule `Cc1cc(NCCc2ccccc2)nc(NC(=N)Nc2ccc(Cl)cc2)n1`, the values for the percent growth in the assay on Streptococcus suis HE06 and in the assay on Streptococcus suis P1/7 were 148 ± 68% and 74.4 ± 13%, respectively.
In the case of `Nc1ncnc2c1c(-c1cnc3ccccc3c1)nn2CC1CCNCC1`, the values for the percent growth with Streptococcus suis HE06 and in the assay on Streptococcus suis P1/7 were 94.9 ± 5.4% and 102 ± 20%, respectively.
For the molecule `CC(C)(C)OC(=O)N1CCN(c2cc(-c3ccc(Oc4ccccc4)cc3)n[nH]2)CC1`, the values for the percent growth in the assay with Streptococcus suis HE06 and in the assay with Streptococcus suis P1/7 were 89.6 ± 5.8% and 28.7 ± 42%, respectively.
As to `Cc1cc(NC(=O)c2ccc(Oc3ccc(Cl)cc3O)o2)no1`, the percent growth was determined as 108 ± 22% in the assay with Streptococcus suis HE06 and 124 ± 65% in the assay with Streptococcus suis P1/7.
As to `COc1ccc(Cn2cnc3c(-c4ccco4)nc(Cl)nc32)cc1`, the results for the percent growth in the assay with Streptococcus suis HE06 and in the assay with Streptococcus suis P1/7 were 88.5 ± 13% and 102 ± 42%, respectively.
`COc1ccc(N(CCc2cccc(C)n2)C(=O)C2CCCCC2)cc1`: in the assay with Streptococcus suis HE06, the percent growth was determined as 115 ± 37%.
With `CCOC(=O)NC(=O)c1ccsc1NC(=O)c1nc2ccccc2s1`, the percent growth in the assay with Streptococcus suis HE06 was found to be 0.167 ± 0.2%; with Streptococcus suis P1/7, 5.08 ± 8.2%.
On the same counts, the results for `Nc1nc2ccc(-c3cncc(Oc4ccc(F)cc4)c3)cc2[nH]1` are 91.8 ± 11% and 111 ± 67%.
Consider `COc1ccc(C2CC(c3cccs3)=NN2C(=O)c2ccco2)cc1OC` (stereo not given), for which the values for the percent growth in the assay on Streptococcus suis HE06 and in the assay on Streptococcus suis P1/7 were 75.4 ± 3% and 99.7 ± 26%, respectively.
For the molecule `Cc1nnc(NCc2cccc(Cl)c2)c2ccccc12`, the figures for the percent growth with Streptococcus suis HE06 and in the assay with Streptococcus suis P1/7 were 80.1 ± 8.7% and 85.4 ± 29%, respectively.
The matching figures for `O=C(NC1CCCCC1)N1CCN(Cc2ccc3c(c2)OCO3)CC1`: 78.5 ± 7.2% and 52.2 ± 38%.
`O=C(Nc1nnc(-c2ccc(Cl)cc2)o1)c1cccc(C(F)(F)F)c1`: the percent growth was 0% with Streptococcus suis HE06 and 2.91 ± 3.9% with Streptococcus suis P1/7.
On to `COc1ccc(Nc2ccccc2NC(=O)c2ccc(O)nc2)cc1`, for which the percent growth in the assay with Streptococcus suis HE06 amounted to 86.7 ± 11%.
In the case of `CC(c1cc(Cl)cc(Cl)c1)N(C)c1ncc2c(N)nc(N)nc2n1` (stereo not given), the percent growth with Streptococcus suis HE06 was found to be 84.7 ± 21%; with Streptococcus suis P1/7, 57.6 ± 42%.
With `COC(=O)C1=C(C)NC(C)=C(C(=O)OC(C)C)C1c1cccc2nonc12` (stereo not given), the percent growth worked out at 73.1 ± 15% in the assay on Streptococcus suis HE06 and 73.6 ± 34% with Streptococcus suis P1/7.
Turning to `Cc1ncc(-c2ccnc(Nc3ccc(S(C)(=O)=O)cc3)n2)n1C(C)C`, the percent growth in the assay with Streptococcus suis HE06 was found to be 89.7 ± 4.3%; in the assay on Streptococcus suis P1/7, 150 ± 100%.
As to `CCOC(=O)c1cc(-c2csc(Nc3c(C)cc(C)cc3C)n2)on1`, the percent growth in the assay with Streptococcus suis HE06 was 91.3 ± 6%; in the assay on Streptococcus suis P1/7 it was 108 ± 60%.
In the case of `O=C(Nc1ccnc(-c2cccnc2)n1)c1cc(C(F)(F)F)cc(C(F)(F)F)c1`, the percent growth in the assay on Streptococcus suis HE06 stood at 78.2 ± 14%; in the assay on Streptococcus suis P1/7 it was 123 ± 50%.
The molecule `c1ccc(Oc2ccc(-c3cc(N4CCOCC4)[nH]n3)cc2)cc1` returned a percent growth in the assay with Streptococcus suis HE06 of 81.2 ± 21%.
For the molecule `CCC(Sc1nc2ccccc2o1)C(=O)Nc1nccs1` (stereo not given), the percent growth was found to be 0% in the assay with Streptococcus suis HE06 and 9.43 ± 16% in the assay on Streptococcus suis P1/7.
